Values joined by “and” are separate entries in the source; they are usually repeats but may differ in a detail not shown here. Equal values may be shown once. Results filed as inconclusive are left out. Active and inactive are the calls of the source. Unless noted, calls follow the shape of the full dose curve.
Key:
[1] = molecular target: Cytochrome P450 3A4 (Homo sapiens) (UniProt P08684); assay: qHTS Assay for Activators of Cytochrome P450 3A4 (AID 885; active = well fitted curve in the direction sought with a large enough effect; an effect the other way counts as inactive or inconclusive; also: nearly all actives have a fitted effect of over 65% in size)
Sequence of Cytochrome P450 3A4 (Homo sapiens) (P08684 whole entry, looked up): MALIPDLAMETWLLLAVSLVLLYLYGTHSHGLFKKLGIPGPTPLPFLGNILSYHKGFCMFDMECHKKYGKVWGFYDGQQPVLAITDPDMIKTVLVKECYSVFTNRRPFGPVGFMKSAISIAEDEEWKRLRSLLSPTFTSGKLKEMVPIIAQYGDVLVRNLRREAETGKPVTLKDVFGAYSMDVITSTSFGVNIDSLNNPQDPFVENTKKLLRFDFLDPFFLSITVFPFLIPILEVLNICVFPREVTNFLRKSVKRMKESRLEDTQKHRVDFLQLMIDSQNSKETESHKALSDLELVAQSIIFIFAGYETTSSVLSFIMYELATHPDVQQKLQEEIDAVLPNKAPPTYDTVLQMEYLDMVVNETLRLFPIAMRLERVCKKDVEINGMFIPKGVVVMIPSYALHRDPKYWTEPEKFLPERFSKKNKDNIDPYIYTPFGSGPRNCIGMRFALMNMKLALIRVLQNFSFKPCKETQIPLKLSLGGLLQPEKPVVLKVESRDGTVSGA
Summary of the method: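 Human CYP3A4 dealkylates Luciferin-PPXE to luciferin, which luciferase detection converts to light. Substrate was at its KM (25uM), buffer 200mM KPO4, reaction 60 min at RT.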

[2] = S16 Schwann cell PMP22 intronic element beta-lactamase assay (AID 624044); also: potency is read from the fitted curve at half-maximal effect; nearly all actives have a fitted effect of over 15% in size
Summary of the method: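 Beta-lactamase reporter under a PMP22 intronic regulatory element in stable S16 rat Schwann cells; 24 h compound exposure. 460 nm blue signal normalized between DMSO (0%) and potassium clavulanate, with 535 nm FRET tracking viability; curves classed by r2 and response.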

[3] = qHTS profiling of the MIPE4 collection as inhibitors of Plasmodium falciparum (3D7) proliferation (AID 743344; call rule not given here;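 also: scaled between DMSO vehicle wells and 0.29 µM artemisinin as full inhibition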); conditions: P. falciparum 3D7 in erythrocytes, SYBR Green DNA fluorescence, 72 h; at 28.5 µM (top of the series) unless noted
Summary of the method: (§1)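 Parasite DNA was quantified by SYBR Green I fluorescence (ex 485, em 535 nm) after overnight lysis in saponin/Triton buffer at room temperature. Cultures at 0.3% parasitemia and 2.5% hematocrit were first exposed to compound for 72 h at 37 C; signals were normalised to artemisinin (0.29 uM) and vehicle wells.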

[4] = qHTS profiling of the MIPE4 collection as inhibitors of Plasmodium falciparum (DD2) proliferation (AID 743345; call rule not given here); conditions: P. falciparum Dd2 in erythrocytes, SYBR Green DNA, 72 h; at 28.5 µM (top of the series) unless noted
Summary of the method: as §1

[5] = qHTS profiling of the MIPE4 collection as inhibitors of Plasmodium falciparum (DD2) proliferation (Rep 2) (AID 743346; call rule not given here); conditions: P. falciparum Dd2 in erythrocytes, SYBR Green DNA, 72 h; at 28.5 µM (top of the series) unless noted
Summary of the method: as §1

[6] = qHTS for Inhibitors of the Functional Ribonucleoprotein Complex (vRNP) of Lassa (LASV) Arenavirus: LASV Primary Screen - GLuc reporter signal (AID 1347082; calls by dose curve; tested in HEK293 reporter line; also: % is scaled to controls: 0 for no effect and ±100 for the full control effect; nearly all actives have a fitted effect of over 60% in size)
[7] = qHTS for Inhibitors of the Functional Ribonucleoprotein Complex (vRNP) of Lassa (LASV) Arenavirus: Viability assay - alamar blue signal for LASV Primary Screen (AID 1347083; calls by dose curve; tested in HEK293 reporter line; also: % is scaled to controls: 0 for no effect and ±100 for the full control effect; nearly all actives have a fitted effect of over 80% in size)
[8] = qHTS for Inhibitors of the Functional Ribonucleoprotein Complex (vRNP) of Lymphocytic Choriomeningitis Arenaviruses (LCMV): Viability assay - alamar blue signal for LCMV Primary Screen (AID 1347085; calls by dose curve; tested in HEK293 reporter line; also: % is scaled to controls: 0 for no effect and ±100 for the full control effect; nearly all actives have a fitted effect of over 80% in size)
[9] = molecular target: Nucleoprotein (Lymphocytic choriomeningitis virus (strain Armstrong)) (UniProt P09992); assay: qHTS for Inhibitors of the Functional Ribonucleoprotein Complex (vRNP) of Lymphocytic Choriomeningitis Arenaviruses (LCMV): LCMV Primary Screen - GLuc reporter signal (AID 1347086); also: % is scaled to controls: 0 for no effect and ±100 for the full control effect; nearly all actives have a fitted effect of over 70% in size
Sequence of Nucleoprotein (Lymphocytic choriomeningitis virus (strain Armstrong)) (P09992 whole entry, looked up): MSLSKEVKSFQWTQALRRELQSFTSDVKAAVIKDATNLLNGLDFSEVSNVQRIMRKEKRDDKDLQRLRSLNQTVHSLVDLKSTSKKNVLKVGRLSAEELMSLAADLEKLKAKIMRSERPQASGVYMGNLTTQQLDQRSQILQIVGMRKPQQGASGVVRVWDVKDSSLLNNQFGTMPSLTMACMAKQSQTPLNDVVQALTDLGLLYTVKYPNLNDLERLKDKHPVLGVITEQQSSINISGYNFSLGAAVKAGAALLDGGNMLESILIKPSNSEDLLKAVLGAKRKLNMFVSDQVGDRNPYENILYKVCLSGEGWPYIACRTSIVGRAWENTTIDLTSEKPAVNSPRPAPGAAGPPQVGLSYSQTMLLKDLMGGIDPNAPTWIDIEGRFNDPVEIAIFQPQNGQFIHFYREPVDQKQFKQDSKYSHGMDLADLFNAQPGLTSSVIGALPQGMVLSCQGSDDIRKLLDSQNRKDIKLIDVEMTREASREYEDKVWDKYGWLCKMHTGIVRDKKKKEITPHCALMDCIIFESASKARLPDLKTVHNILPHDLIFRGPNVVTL

[10] = Primary qHTS for inhibitors of SARS-S pseudo-typed particle cell entry (AID 1479145); also: nearly all actives have a fitted effect of over 45% in size; also: potency is read from the fitted curve at half-maximal effect; as to activity change, negative = inhibition: % is scaled to controls: 0 for no effect and ±100 for the full control effect
[11] = Primary qHTS for Huh7 cytotoxicity: counterscreen for inhibitors of MERS-S pseudotyped particle cell entry (AID 1479147); conditions: outcome: dose series up to 57.1 µM unless noted
[12] = Primary qHTS for inhibitors of MERS-S pseudo-typed particle cell entry (AID 1479149); also: nearly all actives have a fitted effect of over 60% in size; also: potency is read from the fitted curve at half-maximal effect
[13] = Confirmatory qHTS to identify inhibitors of SARS-CoV-2 cell entry (AID 1645844); also: potency is read from the fitted curve at half-maximal effect; nearly all actives have a fitted effect of over 45% in size
Summary of the method: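 Luminescence entry read-out after 48 h: spike-pseudotyped MLV particles (Wuhan-Hu-1, 19-aa C-terminal truncation) added to compound-pretreated (1 h) HEK293-ACE2 cells; Data were normalised to bald PP and spike PP wells.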

[14] = Cytotoxicity counterscreen for inhibitors of SARS-CoV-2 cell entry (AID 1645845); also: nearly all actives have a fitted effect of over 50% in size
Summary of the method: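 ATP-content luminescence (ATPLite 1step, 15 min RT) read after 48 h compound exposure of Expi293F cells stably expressing human ACE2; normalized to cells-only wells and media-only wells.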

[15] = VSVG counterscreen qHTS to identify inhibitors of SARS-CoV-2 cell entry (AID 1645847); also: potency is read from the fitted curve at half-maximal effect; nearly all actives have a fitted effect of over 65% in size
Summary of the method: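 HEK293-ACE2 cells (Expi293F stably expressing human ACE2) were pretreated with compound for 1 h at 37 °C, then infected with MLV-based VSV-G pseudotyped particles for 48 h. Luciferase luminescence was normalized to VSV-G PP and bald PP wells.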

[16] = Primary qHTS for Vero E6 cytotoxicity: counterscreen for inhibitors of SARS-S pseudo-typed particle cell entry (AID 1479150); conditions: outcome: dose series up to 57.1 µM unless noted
[17] = Primary qHTS to identify inhibitors of SARS-CoV-2 cell entry (AID 1645846); conditions: activity change, negative = inhibition: at 57.1 µM (top of the series) unless noted; also: nearly all actives have a fitted effect of over 45% in size
Summary of the method: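 Luminescence readout (Bright-Glo luciferase) 48 h after pseudoparticle addition. HEK293-ACE2 cells, 1500/well; compound pre-incubation 1 h; Normalized to spike PP and bald PP.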

[18] = molecular target: Nuclear receptor subfamily 1 group I member 3 (Homo sapiens) (UniProt Q14994); assay: Primary qHTS for antagonist of constitutive androstane receptor (CAR) against the NCATS DSHEA and TCM libraries (AID 1794836; active = well fitted curve in the direction sought with a large enough effect; an effect the other way counts as inactive or inconclusive;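 also: HepG2 cells stably expressing hCAR with CYP2B6 luciferase reporter stimulated by CITCO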)
Sequence of Nuclear receptor subfamily 1 group I member 3 (Homo sapiens) (Q14994 whole entry, looked up): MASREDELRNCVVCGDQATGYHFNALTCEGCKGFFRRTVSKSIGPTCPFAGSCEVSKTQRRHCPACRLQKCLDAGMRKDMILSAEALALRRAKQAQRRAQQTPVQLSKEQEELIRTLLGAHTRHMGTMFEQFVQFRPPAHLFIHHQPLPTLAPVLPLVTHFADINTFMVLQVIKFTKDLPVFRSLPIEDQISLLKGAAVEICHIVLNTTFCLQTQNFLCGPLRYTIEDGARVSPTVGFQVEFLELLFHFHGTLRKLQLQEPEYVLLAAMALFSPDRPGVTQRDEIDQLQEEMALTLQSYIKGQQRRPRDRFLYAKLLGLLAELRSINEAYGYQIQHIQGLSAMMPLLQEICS
Summary of the method: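 Antagonist mode: CAR reporter luminescence (ONE-Glo) in HepG2-CYP2B6-hCAR cells stimulated with 48 uM CITCO (final) over 24 h at 37 C, compounds titrated; viability read first by CellTiter-Fluor fluorescence.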

[19] = KB-8-5-11 P-gp reporter qHTS against the NCATS DSHEA and TCM libraries (AID 1919977; active = well fitted curve in the direction sought with a large enough effect; an effect the other way counts as inactive or inconclusive; also: 0% is about no effect)
Summary of the method: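 P-gp-overexpressing KB-8-5-11 cells (500/well) were plated in colchicine-free DMEM with 10% FBS, attached ~4 h, then exposed to substance titrations for ~72 h at 37C. Viability was read by CellTiter-Glo luminescence.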

[20] = Validation screen for inhibitors of Lassa infection (AID 463096); also: % is scaled to controls: 0 for no effect and ±100 for the full control effect
[21] = Inducers of the Endoplasmic Reticulum Stress Response (ERSR) in human glioma: Validation (AID 504836; active = well fitted curve in the direction sought with a large enough effect; an effect the other way counts as inactive or inconclusive; also: 0% is about no effect)
Summary of the method: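 ERSR induction read as luciferase luminescence (Bright-Glo, 10 min at room temperature) in stably transfected human U87-MG glioma cells exposed to compounds for 16 h, using GRP78 as sensor.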

[22] = Confirmatory qHTS for small molecule stabilizers of the endoplasmic reticulum resident proteome: Secreted ER Calcium Modulated Protein (SERCaMP) assay (AID 1508628; active = well fitted curve in the direction sought with a large enough effect; an effect the other way counts as inactive or inconclusive; also: potency is read from the fitted curve at half-maximal effect; nearly all actives have a fitted effect of over 40% in size)
Summary of the method: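 Reporter secretion upon ER calcium depletion (100 nM thapsigargin, 4 h, 37C) is measured as medium luminescence with coelenterazine, after 16 h compound pretreatment of SH-SY5Y-GLuc-SERCaMP cells; primary at three concentrations up to 38.3 uM, follow-up at 11 (up to 76.6 uM).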

[23] = Cell Viability qHTS for small molecule stabilizers of the endoplasmic reticulum resident proteome (AID 1508629; active = well fitted curve in the direction sought with a large enough effect; an effect the other way counts as inactive or inconclusive;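 also: human SH-SY5Y neuroblastoma cells carrying the GLuc-SERCaMP reporter; compound exposure about 46 h in total before the viability read; % is scaled to controls: 0 for no effect and ±100 for the full control effect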); conditions: cell viability counter-screen, 100 nM thapsigargin for final 4 h
[24] = qHTS Assay for Identification of Small Molecule Antagonists for Thrombopoietin (TPO) Signaling Pathway (AID 918; active = well fitted curve in the direction sought with a large enough effect; an effect the other way counts as inactive or inconclusive; also: potency is read from the fitted curve at half-maximal effect; nearly all actives have a fitted effect of over 60% in size); conditions: TPO-dependent cell signaling reporter, antagonist mode
Summary of the method: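 Inhibitors of TPO signaling are sought by stimulating IL-3-starved murine Ba/F3 cells (human TPO receptor, Glycoprotein IIb-driven luciferase) with TPO at its EC50 of 26 pM alongside compound. After 24 hrs at 37 C, reporter luminescence is measured.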

[25] = molecular target: Alpha-galactosidase (Coffea arabica) (UniProt Q42656); assay: Counterscreen for Glucocerebrosidase Inhibitors: qHTS Assay for Coffee Bean alpha-Galactosidase at pH 4.5 (AID 957; active = well fitted curve in the direction sought with a large enough effect; an effect the other way counts as inactive or inconclusive;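 also: plate controls were enzyme alone for no effect and no enzyme for full effect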)
Sequence of Alpha-galactosidase (Coffea arabica) (Q42656 whole entry, looked up): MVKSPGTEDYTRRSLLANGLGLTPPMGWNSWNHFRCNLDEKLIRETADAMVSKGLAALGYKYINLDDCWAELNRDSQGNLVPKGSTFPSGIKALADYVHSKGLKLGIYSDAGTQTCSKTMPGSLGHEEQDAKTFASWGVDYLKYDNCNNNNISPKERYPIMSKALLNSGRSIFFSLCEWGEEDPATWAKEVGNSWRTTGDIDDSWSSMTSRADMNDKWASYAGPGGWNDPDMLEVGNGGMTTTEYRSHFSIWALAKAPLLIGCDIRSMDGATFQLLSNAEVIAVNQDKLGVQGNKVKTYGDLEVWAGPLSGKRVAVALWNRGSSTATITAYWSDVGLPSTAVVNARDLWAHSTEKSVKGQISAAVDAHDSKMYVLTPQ
Summary of the method: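 Enzyme is added first (2 nM final), then compounds titrated from 0.7 nM to 77 uM, then 80 uM 4-methylumbelliferyl alpha-D-galactopyranoside; after 20 min at room temperature a pH 10 NaOH/glycine stop precedes fluorescence reading at 365/440 nm.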

[26] = molecular target: M-phase phosphoprotein 8 (Homo sapiens) (UniProt Q99549); assay: qHTS Validation Assay for Inhibitors for MPP8 Chromodomain Interactions with Methylated Histone Tails (AID 488949; active = well fitted curve in the direction sought with a large enough effect; an effect the other way counts as inactive or inconclusive;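 also: AlphaScreen signal from MPP8 chromodomain bound to biotinylated H3K9me3 peptide; top concentration of the series differs between compounds; % is scaled to controls: 0 for no effect and ±100 for the full control effect; nearly all actives have a fitted effect of over 55% in size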)
Sequence of M-phase phosphoprotein 8 (Homo sapiens) (Q99549 whole entry, looked up): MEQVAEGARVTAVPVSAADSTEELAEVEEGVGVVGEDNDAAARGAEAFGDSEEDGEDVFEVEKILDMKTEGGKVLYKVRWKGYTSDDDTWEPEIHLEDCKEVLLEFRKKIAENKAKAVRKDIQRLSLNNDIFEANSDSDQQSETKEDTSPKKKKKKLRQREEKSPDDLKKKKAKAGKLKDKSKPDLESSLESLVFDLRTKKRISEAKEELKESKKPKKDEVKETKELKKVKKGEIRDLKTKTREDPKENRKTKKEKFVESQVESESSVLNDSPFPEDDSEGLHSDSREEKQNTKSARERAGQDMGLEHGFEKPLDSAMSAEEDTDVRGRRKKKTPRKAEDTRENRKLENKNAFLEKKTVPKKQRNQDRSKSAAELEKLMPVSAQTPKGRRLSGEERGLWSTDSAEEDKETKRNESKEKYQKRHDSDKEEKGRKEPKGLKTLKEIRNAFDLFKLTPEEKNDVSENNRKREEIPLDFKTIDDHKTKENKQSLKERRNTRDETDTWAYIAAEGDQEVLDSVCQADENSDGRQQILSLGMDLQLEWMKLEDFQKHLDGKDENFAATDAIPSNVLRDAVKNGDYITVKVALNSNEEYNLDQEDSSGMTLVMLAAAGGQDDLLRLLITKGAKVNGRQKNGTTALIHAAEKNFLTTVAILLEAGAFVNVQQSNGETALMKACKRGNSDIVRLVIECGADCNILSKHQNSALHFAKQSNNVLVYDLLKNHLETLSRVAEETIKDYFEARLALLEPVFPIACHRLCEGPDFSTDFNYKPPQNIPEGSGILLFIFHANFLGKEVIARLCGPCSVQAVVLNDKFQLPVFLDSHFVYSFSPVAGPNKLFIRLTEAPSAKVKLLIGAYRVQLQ
Summary of the method: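 MPP8 (50 nM) was preincubated with biotinylated H3(1-18)K9me3 peptide (50 nM) in PBS pH 7.4, 0.01% Tween-20 for 30 min at room temperature, then with compounds for 30 min; binding was detected by AlphaScreen.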

[27] = molecular target: Arylsulfatase A (Homo sapiens) (UniProt P15289); assay: qHTS screen for enhancers of Arylsulfatase A (ASA1): LOPAC Validation Assay (AID 720538; active = well fitted curve in the direction sought with a large enough effect; an effect the other way counts as inactive or inconclusive; also: 0% is about no effect)
Sequence of Arylsulfatase A (Homo sapiens) (P15289 whole entry, looked up): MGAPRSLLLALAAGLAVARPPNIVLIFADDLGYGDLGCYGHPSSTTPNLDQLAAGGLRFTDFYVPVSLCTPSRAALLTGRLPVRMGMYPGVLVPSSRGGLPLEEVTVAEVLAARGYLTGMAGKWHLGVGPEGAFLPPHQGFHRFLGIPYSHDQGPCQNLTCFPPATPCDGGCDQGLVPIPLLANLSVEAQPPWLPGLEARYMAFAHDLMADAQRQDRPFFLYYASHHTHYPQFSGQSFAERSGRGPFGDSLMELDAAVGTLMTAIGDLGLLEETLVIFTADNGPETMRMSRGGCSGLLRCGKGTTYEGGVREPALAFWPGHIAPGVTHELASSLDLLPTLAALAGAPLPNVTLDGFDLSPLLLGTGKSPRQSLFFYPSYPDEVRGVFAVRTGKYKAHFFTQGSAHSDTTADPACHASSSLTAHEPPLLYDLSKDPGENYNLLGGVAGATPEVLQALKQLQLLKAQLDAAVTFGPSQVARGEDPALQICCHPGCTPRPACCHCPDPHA
Summary of the method: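 SV40-transformed skin fibroblasts from an MLD patient (ASA-I179S) were treated with compounds for 48h at 37 degree C, then lysed with 0.5mM pNCS final substrate for 14h at room temperature; NaOH stop, fluorescence read (Ex=525 nm; Em=598 nm).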

COC(=O)C[C@](O)(CCCC(C)(C)O)C(=O)O[C@@H]1C(OC)=C[C@]23CCCN2CCc2cc4c(cc2[C@H]13)OCO4
inactive: Potency [1] | Potency [6] | Potency [7] | Potency [8] | Potency [9] | outcome [11] | Potency [14]
active: Potency [2] 89.1 nM | Potency [10] 3160 nM | Potency [12] 891 nM | Potency [13] 136 nM | Potency [15] 68.1 nM
67.1%: parasite growth, % of control (lower = inhibition) [5]
85.8%: parasite growth remaining, % of DMSO control (lower = more inhibition) [4]
70%: parasite growth, % of DMSO control [3]

CC(=O)O[C@H]1C[C@@H]2CC[C@H]3[C@H]4C[C@H]([N+]5(C)CCCCC5)[C@@H](OC(C)=O)[C@@]4(C)CC[C@@H]3[C@@]2(C)C[C@H]1[N+]1(C)CCCCC1
-10.4%: activity change, negative = inhibition [17]
58.4%: parasite growth, % of control (lower = inhibition) [5]
88%: parasite growth remaining, % of DMSO control (lower = more inhibition) [4]
inactive: Potency [6] | Potency [7] | Potency [8] | Potency [9] | Potency [10] | outcome [11] | Potency [12] | outcome [16] | Potency [14] | Potency [17]
73.3%: parasite growth, % of DMSO control [3]

CC(O)[C@H]1CC[C@H]2[C@@H]3CC[C@@H]4C[C@@H](O)CC[C@]4(C)[C@H]3CC[C@]12C (some centres not stated)
inactive: Potency [6] | Potency [7] | Potency [8] | Potency [9] | outcome [11] inactive [at 114 µM] | Potency [12] | outcome [16] inactive [at 114 µM] | Potency [14]
-11.6% [at 114 µM]: activity change, negative = inhibition [17]

COc1ccc(CC2c3cc(OC)c(OC)cc3CC[N+]2(C)CCC(=O)OCCCCCOC(=O)CC[N+]2(C)CCc3cc(OC)c(OC)cc3C2Cc2ccc(OC)c(OC)c2)cc1OC (configuration not stated)
inactive: activity change, negative = inhibition [6] -1.71% [at 11.5 µM] | activity change, negative = reduced viability [7] -21.5% [at 11.5 µM] | activity change, negative = lower viability [8] 2.32% [at 11.5 µM] | activity change, negative = inhibition [9] -0.768% [at 11.5 µM] | Potency [10] | outcome [11] | Potency [12] | Potency [14]
-27% and -4%: activity change, negative = inhibition [17]

CCCCCCCC(=O)O
inactive: Potency [6] | Potency [7] | Potency [8] | Potency [9] | Potency [10] | outcome [11] | Potency [12] | outcome [16] | Potency [14] | Potency [18] | outcome [19]
1.02%: activity change, negative = inhibition [17]

CC(=O)O[C@H]1CC2(C)[C@@H](C[C@@H](O)[C@H]3[C@@]4(C)CC[C@@H](O)[C@@H](C)[C@@H]4CC[C@@]32C)C1=C(CCC=C(C)C)C(=O)O (some centres not stated)
-17.3%: activity change, negative = inhibition [17]
inactive: Potency [20] | outcome [21] | Potency [6] | Potency [7] | Potency [8] | Potency [9] | Potency [10] | outcome [11] | Potency [12] | outcome [16]

CN1C2CCC1CC(OC(=O)C1CCC(C(=O)OC3CC4CCC(C3)N4C)(c3ccccc3)c3ccccc31)C2 (configuration not stated)
inactive: Potency [6] | Potency [7] | Potency [8] | Potency [9] | max response [23] -2.96%
active: Potency [22] 4470 nM

CC(C)COC(=O)OCN1C(=O)CN(CCN2CC(=O)N(COC(=O)OCC(C)C)C(=O)C2)CC1=O
active: Potency [24] 251 nM
-21.8%: activity change, negative = inhibition [17]
inactive: Potency [1] | outcome [25] | Potency [20] | Potency [26] | outcome [21] | Potency [27] | Potency [6] | Potency [7] | Potency [8] | Potency [9] | outcome [11] | Potency [12] | outcome [16] | Potency [14]
